# Measurements taken from article PMC8769072, “Proteome‐scale mapping of binding sites in the unstructured regions of the human proteome” (Molecular Systems Biology, 2022).
# Chain of TLN1 309-401, Q9Y490 (Q9Y490 309-401): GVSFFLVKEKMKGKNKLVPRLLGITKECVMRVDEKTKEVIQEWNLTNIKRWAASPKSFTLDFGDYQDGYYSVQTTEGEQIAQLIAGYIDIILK
# Chain of YAP1 169-207, P46937 (P46937 169-207): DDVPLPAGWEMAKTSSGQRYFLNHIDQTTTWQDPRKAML
# Chain of TSG101 1-145, Q99816 (Q99816 1-145): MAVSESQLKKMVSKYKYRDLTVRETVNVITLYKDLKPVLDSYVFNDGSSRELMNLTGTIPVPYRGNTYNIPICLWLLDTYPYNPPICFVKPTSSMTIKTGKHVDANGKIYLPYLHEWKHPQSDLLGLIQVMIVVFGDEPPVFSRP
binder,measurement,setting,value
"GDTEAWQFPVMLEPMP [ERVK-21, P62683]",selected by phage display,"TLN1 309-401, Q9Y490",confidence 2 (active)
"LNPTAPPSRQGSELHE [ERVK-9, P63128]",selected by phage display,"TSG101 1-145, Q99816",confidence 2 (active)
"LPQYNNAPPPQAAVQQ [ERVK-6, Q7LDI9]",selected by phage display,"YAP1 169-207, P46937",confidence 2 (active)
